Source: PubChem BioAssay (Tox21)
Records with an inconclusive call do not appear. A call without a number means that no potency is given here. Values without a mark were called inactive. Activity calls are given as the source filed them. The call rests on the fitted dose curve; in most records, active means well fitted cell-killing curve with a large enough effect in the repeat runs; inconclusive means weak or mixed curves, or effect the other way; inactive means flat fitted curve, though single readings scatter.

Experiments:
[1] = cAMP Responsive Elements (CRE) small molecule antagonists, cell-based qHTS assay: qHTS cell viability counter screen (AID 2060913); further: nearly all actives have a fitted effect of over 40% in size
Outline: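 CRE-bla HEK293T cells were seeded in assay medium with 10% dialyzed FBS, incubated 18 hrs at 37 C, then exposed to compounds plus 0.25 uM final NKH477 for 3 hrs. Viability was read by CellTiter-Glo luminescence after 30 min, in the same wells.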

[2] = cAMP Responsive Elements (CRE) small molecule agonists, cell-based qHTS assay: qHTS cell viability counter screen (AID 2060914);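 further: viability read after 3 h of compound exposure; nearly all actives have a fitted effect of over 50% in size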
Outline: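 Cells are seeded and incubated 18 h, treated with compounds in DMSO for 3 h, read for the bla reporter, then given CellTiter-Glo; luminescence is measured after 30 min at room temperature.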

C=CC(C)=CCC=C(C)C
Potency [1]: inactive | Potency [2]: inactive

COc1cc([C@@H]2c3cc4c(cc3[C@@H](O[C@@H]3O[C@@H]5CO[C@@H](C)O[C@H]5[C@H](O)[C@H]3O)[C@H]3COC(=O)[C@H]23)OCO4)cc(OC)c1O
Potency [1]: inactive | Potency [2]: inactive

Nc1nnc(-c2cccc(Cl)c2Cl)c(N)n1
Potency [1]: inactive | Potency [2]: inactive

Cc1cc(C(C)(C)C)c(O)c(C)c1Cn1c(=O)n(Cc2c(C)cc(C(C)(C)C)c(O)c2C)c(=O)n(Cc2c(C)cc(C(C)(C)C)c(O)c2C)c1=O
Potency [1]: inactive | Potency [2]: inactive

C[C@H](CCC(=O)O)[C@H]1CC[C@H]2[C@@H]3C(=O)C[C@@H]4CC(=O)CC[C@]4(C)[C@H]3CC(=O)[C@]12C
Potency [1]: inactive | Potency [2]: inactive

CN(C(=O)c1c(O)c2ccccc2n(C)c1=O)c1ccccc1
Potency [1]: inactive | Potency [2]: inactive

CCN(CC)CCNc1ccc(CNC=O)c2sc3ccc(OC)cc3c(=O)c12
Potency [1]: inactive | Potency [2]: inactive

CN1C(=O)N(c2ccccc2Br)Cc2cnc(Nc3ccc4c(c3)OCC(CO)O4)nc21 (stereo unspecified)
Potency [1]: inactive | Potency [2]: inactive

C=C(C)C1CC=C(C)CC1 (stereo unspecified)
Potency [1]: inactive | Potency [2]: inactive

C=C(C)[C@@H]1CC[C@@H](C)C[C@@H]1O
Potency [1]: inactive | Potency [2]: inactive

NC(=O)NC1NC(=O)NC1=O (stereo unspecified)
Potency [1]: inactive | Potency [2]: inactive

O=C1CCCC1
Potency [1]: inactive | Potency [2]: inactive

O=C(CCN1CCC(c2ccccc2)C1)c1ccc2c(c1)OCCO2 (stereo unspecified)
Potency [1]: inactive | Potency [2]: inactive

O=C1NC(=O)C2CC=CCC12 (stereo unspecified)
Potency [1]: inactive | Potency [2]: inactive

OCCOc1ccc(OCCO)cc1
Potency [1]: inactive | Potency [2]: inactive

CCCc1nc2c(C)cc(-c3nc4ccccc4n3C)cc2n1Cc1ccc(-c2ccccc2C(=O)O)cc1
Potency [1]: inactive | Potency [2]: inactive

C[C@@H]1CC[C@@]2(OC1)O[C@H]1C[C@H]3[C@@H]4CC[C@H]5C[C@@H](O)CC[C@]5(C)[C@H]4CC(=O)[C@]3(C)[C@H]1[C@@H]2C
viability change, negative = cytotoxic [1]: 0.912% [at 8.39 µM] | activity change, negative = cytotoxicity [2]: -1.47% [at 8.39 µM]

CCN(CC)c1cccc(O)c1
Potency [1]: inactive | Potency [2]: inactive

CC1(C)C(=O)N(Cl)C(=O)N1Br
Potency [1]: inactive | Potency [2]: inactive

CC(=O)/C=C/C=C1/C2CCC(C2)C1(C)C (stereo unspecified)
Potency [1]: inactive | Potency [2]: inactive

OC[C@H]1O[C@@](CO)(O[C@H]2O[C@H](CO)[C@@H](O)[C@H](O)[C@H]2O)[C@@H](O)[C@@H]1O
Potency [1]: inactive | Potency [2]: inactive

CC(C)(C)c1n[nH]c(=O)n(N)c1=O
Potency [1]: inactive | Potency [2]: inactive

c1cc(-c2ccncc2)ccn1
Potency [1]: inactive | Potency [2]: inactive

O=C1OC(=O)c2ccc3c4c(ccc1c24)C(=O)OC3=O
Potency [1]: inactive | Potency [2]: inactive

CC(=O)c1cccnc1
Potency [1]: inactive | Potency [2]: inactive

O=C(O)c1ccc(S(=O)(=O)N(Cl)Cl)cc1
Potency [1]: inactive | Potency [2]: inactive

O=C(O)c1ccccc1
Potency [1]: inactive | Potency [2]: inactive

Cc1ccc(C(C)C)cc2c(C)ccc1-2
Potency [1]: inactive | Potency [2]: inactive

Cc1ncc([N+](=O)[O-])n1C
Potency [1]: inactive | Potency [2]: inactive

OCCN(CCO)c1cccc(Cl)c1
Potency [1]: inactive | Potency [2]: inactive

NS(=O)(=O)c1ccc(C(=O)O)cc1
Potency [1]: inactive | Potency [2]: inactive

CN1CCN(CC(=O)N2c3ccccc3C(=O)Nc3cccnc32)CC1
viability change, negative = cytotoxic [1]: 8.13% [at 8.39 µM] | activity change, negative = cytotoxicity [2]: 0.984% [at 8.39 µM]

CC1(C)S[C@@H]2[C@H](NC(=O)C(C(=O)O)c3ccccc3)C(=O)N2[C@H]1C(=O)O (stereo partly specified)
Potency [1]: inactive | Potency [2]: inactive

COc1cc(C(C)C)ccc1C
viability change, negative = cytotoxic [1]: 0.655% [at 18.9 µM] | activity change, negative = cytotoxicity [2]: -11.5% [at 18.9 µM]

Nc1ccc(Cl)cc1Cl
Potency [1]: inactive | Potency [2]: inactive

COc1ccc2c(c1)c(CC(=O)OCC(=O)O)c(C)n2C(=O)c1ccc(Cl)cc1
Potency [1]: inactive | Potency [2]: inactive

NS(=O)(=O)c1cc2c(cc1Cl)NC(C(Cl)Cl)NS2(=O)=O (stereo unspecified)
Potency [1]: inactive | Potency [2]: inactive

O=C(O)c1cc(N=Nc2ccc([N+](=O)[O-])cc2)ccc1O
Potency [1]: inactive | Potency [2]: inactive

C=C(C)C(=O)OCCCCCCCCCCCCC
Potency [1]: inactive | Potency [2]: inactive

C/C=C/C(=O)C1=C(C)C=CCC1(C)C
Potency [1]: inactive | Potency [2]: inactive

CCC[C@@H]1C[C@@H](C(=O)N[C@@H]([C@H]2O[C@H](SC)[C@H](O)[C@@H](O)[C@H]2O)[C@@H](C)O)N(C)C1
Potency [1]: inactive | Potency [2]: inactive

C[Si]1(C)O[Si](C)(C)O[Si](C)(C)O[Si](C)(C)O[Si](C)(C)O1
Potency [1]: inactive | Potency [2]: inactive

CCCCNC(=O)NS(=O)(=O)c1ccc(N)cc1
Potency [1]: inactive | Potency [2]: inactive
